Results as given in PubChem BioAssay (Tox21).
Records with an inconclusive call do not appear. Active and inactive are the calls of the source. Unless noted, calls come from the whole dose curve; as a rule, active = well fitted curve in the direction sought with a large enough effect in the repeat runs; inconclusive = weak or mixed curves; inactive = no such curve, though single readings can be large; an effect the other way counts as inactive or inconclusive.

Tests used:
[1] = qHTS assay to identify small molecule antagonists of the estrogen related receptor (ERR) signaling pathway from Tox21 library - cell viability counter screen (AID 1224834); note: nearly all actives have a fitted effect of over 30% in size
In short: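 ERR cells, 2,000/well; 6 h settle at 37 C/5% CO2; pin-tool compound transfer in DMSO; 17.5 h at 37 C; CellTiter-Fluor, 30 min; fluorescence intensity.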

[2] = molecular target: Luciferin 4-monooxygenase (Photinus pyralis) (UniProt P08659); assay: qHTS assay to identify small molecule inhibitors of firefly luciferase (AID 1224835); note: nearly all actives have a fitted effect of over 25% in size
Luciferin 4-monooxygenase (Photinus pyralis), sequence (P08659 whole entry, looked up): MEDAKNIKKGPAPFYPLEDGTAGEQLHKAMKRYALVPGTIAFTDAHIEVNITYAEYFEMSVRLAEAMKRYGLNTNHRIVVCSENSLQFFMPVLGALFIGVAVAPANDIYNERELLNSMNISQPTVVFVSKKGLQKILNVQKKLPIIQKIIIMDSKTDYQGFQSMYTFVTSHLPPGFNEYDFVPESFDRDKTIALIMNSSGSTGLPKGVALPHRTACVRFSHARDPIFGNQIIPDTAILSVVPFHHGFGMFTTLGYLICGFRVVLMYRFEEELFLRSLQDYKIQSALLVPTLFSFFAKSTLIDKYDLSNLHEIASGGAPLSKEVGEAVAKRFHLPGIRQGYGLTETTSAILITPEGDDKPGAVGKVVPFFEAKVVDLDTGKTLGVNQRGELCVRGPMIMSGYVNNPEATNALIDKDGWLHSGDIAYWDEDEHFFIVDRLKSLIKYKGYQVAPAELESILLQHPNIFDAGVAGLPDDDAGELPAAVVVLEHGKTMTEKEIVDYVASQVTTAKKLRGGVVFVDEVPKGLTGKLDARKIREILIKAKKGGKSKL
In short: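 Quantitative HTS format; KM concentrations of both substrates. Purified P. pyralis FLuc activity quantified from luminescence images.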

[3] = qHTS assay to identify small molecule agonists of the constitutive androstane receptor (CAR) signaling pathway - cell viability counter screen (AID 1224836); note: nearly all actives have a fitted effect of over 45% in size
In short: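 Counter screen multiplexed with the CAR reporter readout: HepG2 cells co-transfected with hCAR and the CYP2B6-2.2kb construct receive a 15-concentration compound series and 0.75 uM PK11195 (final), then CellTiter-Fluor fluorescence is read after 23 h.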

[4] = qHTS assay to identify small molecule antagonists of the constitutive androstane receptor (CAR) signaling pathway - cell viability counter screen (AID 1224837); note: nearly all actives have a fitted effect of over 45% in size
In short: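 Viability was measured with CellTiter-Fluor in a HepG2 line carrying stably transfected hCAR and a CYP2B6-2.2kb construct. Cells were exposed for 23 hr at 37 C to 15 compound concentrations with 50 nM CITCO as agonist.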

[5] = molecular target: Nuclear receptor subfamily 1 group I member 3 (Homo sapiens) (UniProt Q14994); assay: qHTS assay to identify small molecule antagonists of the constitutive androstane receptor (CAR) signaling pathway (AID 1224838);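 note: HepG2 cells stably expressing hCAR with CYP2B6 luciferase reporter stimulated by CITCO; nearly all actives have a fitted effect of over 40% in size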
Nuclear receptor subfamily 1 group I member 3 (Homo sapiens), sequence (Q14994 whole entry, looked up): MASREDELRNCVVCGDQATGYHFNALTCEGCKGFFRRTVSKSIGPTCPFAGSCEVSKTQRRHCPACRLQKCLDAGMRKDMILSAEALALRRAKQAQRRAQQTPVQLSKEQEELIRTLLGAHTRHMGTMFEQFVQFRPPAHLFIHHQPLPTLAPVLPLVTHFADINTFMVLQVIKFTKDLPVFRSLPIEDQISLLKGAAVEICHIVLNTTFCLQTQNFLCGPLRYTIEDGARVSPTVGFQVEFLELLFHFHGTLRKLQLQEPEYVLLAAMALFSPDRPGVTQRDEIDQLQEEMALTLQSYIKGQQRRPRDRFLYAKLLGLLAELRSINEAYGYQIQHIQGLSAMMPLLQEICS
In short: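 Antagonist mode used CITCO at a final 50 nM to activate CAR in human hepatoma HepG2 cells carrying stable hCAR and a 2.2 kb CYP2B6 promoter-luciferase construct. Compounds were tested at 15 concentrations over 24 h, with luminescence as the end point.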

[6] = molecular target: Nuclear receptor subfamily 1 group I member 3 (Homo sapiens) (UniProt Q14994); assay: qHTS assay to identify small molecule agonists of the constitutive androstane receptor (CAR) signaling pathway (AID 1224839); note: nearly all actives have a fitted effect of over 15% in size
In short: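 A 15-concentration quantitative screen uses HepG2 cells co-transfected stably with human CAR and CYP2B6-2.2kb reporter. Treatment lasts 24 h with 0.75 uM PK11195 final present; ONE-Glo luminescence is the signal.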

[7] = qHTS assay to identify small molecule antagonists of the estrogen related receptor signaling pathway with the pleiotropic PPARgamma coactivator (PGC) from Tox21 10K library - cell viability counter screen (AID 1224840; active = well fitted cell-killing curve with a large enough effect in the repeat runs, not every such curve was filed as active; note: nearly all actives have a fitted effect of over 40% in size)
In short: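 Multiplexed viability counter screen in the PGC/ERR cell line: cells treated with DMSO-dissolved compounds for 17.5 hours at 37 C, then viability measured as CellTiter-Fluor fluorescence.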

[8] = qHTS assay to identify small molecule antagonists of the estrogen related receptor signaling pathway with the pleiotropic PPARgamma coactivator (PGC) from Tox21 10K library (AID 1224841; call rule not given here; note: actives are mostly falling curves and most rising ones were filed inactive; nearly all actives have a fitted effect of over 50% in size)
In short: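 Steps: plate 2,000 PGC/ERR cells per well; incubate 6 h at 37 C with 5% CO2; transfer compounds from DMSO stocks by pin tool; incubate 18 h at 37 C; add One-Glo; measure luminescence 30 min later.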

[9] = qHTS assay to identify small molecule agonists of the estrogen related receptor signaling pathway with the pleiotropic PPARgamma coactivator (PGC) from Tox21 10K library (AID 1224842); note: nearly all actives have a fitted effect of over 15% in size
In short: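 PGC/ERR reporter cells (NTP line) were seeded 2,000 per well, rested 6 h at 37 C/5% CO2, then pin-dosed with compounds in DMSO for 18 h at 37 C; luciferase read by One-Glo luminescence after 30 min at room temperature.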

[10] = molecular target: Thyrotropin receptor (Homo sapiens) (UniProt P16473); assay: qHTS assay to identify small molecule agonists of the thyroid stimulating hormone receptor (TSHR) signaling pathway (AID 1224843; calls by dose curve; note: nearly all actives have a fitted effect of over 45% in size)
Thyrotropin receptor (Homo sapiens), sequence (P16473 whole entry, looked up): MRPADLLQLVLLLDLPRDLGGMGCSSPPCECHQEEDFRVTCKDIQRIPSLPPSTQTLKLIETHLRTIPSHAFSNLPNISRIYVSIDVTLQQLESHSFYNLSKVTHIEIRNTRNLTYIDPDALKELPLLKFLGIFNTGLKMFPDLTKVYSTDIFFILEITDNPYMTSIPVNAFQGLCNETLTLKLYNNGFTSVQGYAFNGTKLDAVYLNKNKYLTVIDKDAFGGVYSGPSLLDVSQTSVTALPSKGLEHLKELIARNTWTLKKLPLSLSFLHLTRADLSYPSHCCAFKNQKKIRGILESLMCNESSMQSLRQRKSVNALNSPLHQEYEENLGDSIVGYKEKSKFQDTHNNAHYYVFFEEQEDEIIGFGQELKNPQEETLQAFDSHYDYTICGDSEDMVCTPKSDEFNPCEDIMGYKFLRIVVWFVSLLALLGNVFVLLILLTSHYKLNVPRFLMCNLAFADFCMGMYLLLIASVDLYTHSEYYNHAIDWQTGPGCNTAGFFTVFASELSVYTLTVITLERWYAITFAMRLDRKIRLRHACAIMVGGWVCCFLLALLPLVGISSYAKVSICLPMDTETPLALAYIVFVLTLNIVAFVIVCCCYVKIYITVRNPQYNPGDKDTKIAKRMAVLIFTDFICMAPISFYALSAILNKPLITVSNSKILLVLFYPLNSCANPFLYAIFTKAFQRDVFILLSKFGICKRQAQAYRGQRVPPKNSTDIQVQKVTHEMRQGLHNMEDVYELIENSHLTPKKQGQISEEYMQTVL
In short: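 Compounds are titrated over 15 concentrations, in triplicate, onto TSHR-HEK293 cells seeded at 800/well. Plates sit 30 min at room temperature before cAMP-d2 and anti-cAMP cryptate are added; signal is read after a further hour.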

[11] = qHTS assay to identify small molecule agonists of the hypoxia (HIF-1) signaling pathway - cell viability counter screen (AID 1224844; calls by dose curve; note: nearly all actives have a fitted effect of over 50% in size)
In short: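 Cytotoxicity was measured in parallel with the HRE-driven beta-lactamase readout: after 17 hrs of compound exposure at 37C, HRE-bla ME-180 cells received CellTiter-Glo and luminescence was recorded 30 min later.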

[12] = qHTS assay to identify small molecule agonists of H2AX (AID 1224845; active = well fitted activation curve with a large enough effect in the signal ratio in the repeat runs, not every such curve was filed as active; the % refers to the signal ratio)
In short: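 Wild-type CHO-K1 cells plated overnight, then exposed 3 hr at 37C to compounds at 15 concentrations (0.76% DMSO). Lysed, then HTRF anti-pH2AX(S139)-cryptate/anti-H2AX-d2 detection after 24 hr at room temperature; emissions 665 and 620 nm.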

[13] = qHTS assay to identify small molecule agonists of the hypoxia (HIF-1) signaling pathway (AID 1224846; active = well fitted activation curve with a large enough effect in the signal ratio in the repeat runs, not every such curve was filed as active; the % refers to the signal ratio)
In short: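 Compounds from the Tox21 10K library, dissolved in DMSO, are tested for induction of a hypoxia response element–controlled beta-lactamase reporter in ME-180 cells. Exposure lasts 17 hrs at 37C after a 5 hr settling period, followed by CCF4-AM FRET substrate.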

[14] = qHTS assay to identify small molecule agonists of H2AX - cell viability counter screen (AID 1224847; calls by dose curve; note: top concentration of the series differs between compounds; nearly all actives have a fitted effect of over 30% in size)
In short: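 We seed wild-type CHO-K1 cells overnight, treat them for 3 hr at 37C with compounds in 15-concentration series, and quantify remaining viability by CellTiter-Glo luminescence.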

[15] = qHTS assay to identify small molecule antagonists of the estrogen related receptor (ERR) signaling pathway from Tox21 library (AID 1224848); note: nearly all actives have a fitted effect of over 50% in size
In short: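 First, 2,000 ERR cells per well were plated and held 6 h at 37 C/5% CO2. Next, compounds in DMSO were pinned in and left 18 h at 37 C. Finally, ONE-Glo was added and luminescence read after 30 min at room temperature.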

[16] = qHTS assay to identify small molecule agonists of the estrogen related receptor (ERR) signaling pathway from Tox21 library (AID 1224849; calls by dose curve; note: nearly all actives have a fitted effect of over 15% in size); conditions: ERR reporter cell line, ONE-Glo luciferase, 18 h; at 92.4 µM (top of the series) unless noted
In short: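 Cells carrying the ERR reporter were plated and allowed to settle for 6 h, exposed to library compounds for 18 h at 37 C, then lysed with ONE-Glo and luminescence measured.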

[17] = qHTS RealTime-Glo MT Cell Viability Assay in HepG2 cells - 24 hour (AID 1224867); note: nearly all actives have a fitted effect of over 50% in size
In short: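 Cell number in HepG2 cultures estimated from NanoLuc luminescence generated by metabolic reduction of a prosubstrate by living cells. The homogeneous, nonlytic format allowed repeated reads at 0, 8, 16, 24, 32 and 40 h of compound exposure.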

[18] = qHTS RealTime-Glo MT Cell Viability Assay in HEK293 cells - 32 hour (AID 1224868)
In short: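 Homogeneous bioluminescent viability format in HEK293 cells (600 cells/well). Following 5 h at 37 C/5% CO2, 23 nL compound was pintooled; the signal was measured repeatedly during 40 h incubation.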

[19] = A CellTox Green Cytotoxicity Assay to monitor cytotoxicity in HEK293 cells - 0 hour (AID 1224869); note: nearly all actives have a fitted effect of over 50% in size
In short: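 Cells (HEK293, 600/well) and dye reagent are dispensed together. After 5 h at 37 C, 23 nL compound is pinned in. Plates stay at 37 C for 40 h with fluorescence read at 0h, 8h, 16h, 24h, 32h and 40h.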
% is set by controls: 0 for no effect and ±100 for the full control effect.

CCOC(=O)c1cccc(N)c1
inactive: Potency [1] | Potency [2] | Potency [3] | Potency [4] | Potency [5] | Potency [6] | Potency [7] | Potency [8] | outcome [9] | Potency [10] | Potency [11] | outcome [12] | outcome [13] | Potency [14] | Potency [15] | activity change, positive = activation [16] -2.77% [at 42.5 µM] | Potency [17] | Potency [18] | Potency [19]

CCCCCCCCCCCCCCCCC
inactive: Potency [1] | Potency [2] | Potency [3] | Potency [4] | Potency [5] | Potency [6] | Potency [7] | Potency [8] | outcome [9] | Potency [10] | Potency [11] | outcome [12] | outcome [13] | Potency [14] | Potency [15] | Potency [17] | Potency [18] | Potency [19]

C1OCOCO1
inactive: Potency [1] | Potency [2] | Potency [3] | Potency [4] | Potency [5] | Potency [6] | Potency [7] | Potency [8] | outcome [9] | Potency [10] | Potency [11] | outcome [12] | outcome [13] | Potency [14] | Potency [15] | Potency [17] | Potency [18] | Potency [19]

COC(=O)CC(C)=O
inactive: Potency [1] | Potency [2] | Potency [3] | Potency [4] | Potency [5] | Potency [6] | Potency [7] | Potency [8] | outcome [9] | Potency [10] | Potency [11] | outcome [12] | outcome [13] | Potency [14] | Potency [15] | activity change, positive = activation [16] 2.59% | Potency [17] | Potency [18] | Potency [19]

O=C(O)CCCl
inactive: Potency [1] | Potency [2] | Potency [3] | Potency [4] | Potency [5] | Potency [6] | Potency [7] | Potency [8] | outcome [9] | Potency [10] | Potency [11] | outcome [12] | outcome [13] | Potency [14] | Potency [15] | activity change, positive = activation [16] -15.3% | Potency [17] | Potency [18] | Potency [19]

COC(=O)NN
inactive: Potency [1] | Potency [2] | Potency [3] | Potency [4] | Potency [5] | Potency [6] | Potency [7] | Potency [8] | outcome [9] | Potency [10] | Potency [11] | outcome [12] | outcome [13] | Potency [14] | Potency [15] | Potency [17] | Potency [18] | Potency [19]

O=C1CCCN1C1CCCCC1
inactive: Potency [1] | Potency [2] | Potency [3] | Potency [4] | Potency [5] | Potency [6] | Potency [7] | Potency [8] | outcome [9] | Potency [10] | Potency [11] | outcome [12] | outcome [13] | Potency [14] | Potency [15] | activity change, positive = activation [16] -1.04% | Potency [17] | Potency [19]

CN1C(=O)N(C)C(O)C1O (stereo not drawn)
inactive: Potency [1] | Potency [2] | Potency [3] | Potency [4] | Potency [5] | Potency [6] | Potency [7] | Potency [8] | outcome [9] | Potency [10] | Potency [11] | outcome [12] | outcome [13] | Potency [14] | Potency [15] | activity change, positive = activation [16] 0.239% | Potency [17] | Potency [18] | Potency [19]

CC(C)CNCC(C)C
inactive: Potency [1] | Potency [2] | Potency [3] | Potency [4] | Potency [5] | Potency [6] | Potency [7] | Potency [8] | outcome [9] | Potency [10] | Potency [11] | outcome [12] | outcome [13] | Potency [14] | Potency [15] | activity change, positive = activation [16] 1.17% | Potency [17] | Potency [18] | Potency [19]

CCc1cccc2c(CCO)c[nH]c12
inactive: Potency [1] | Potency [2] | Potency [3] | Potency [4] | Potency [5] | Potency [6] | Potency [7] | Potency [8] | outcome [9] | Potency [10] | Potency [11] | outcome [12] | outcome [13] | Potency [14] | Potency [15] | activity change, positive = activation [16] 6.5% [at 42.5 µM] | Potency [17] | Potency [19]

CCOc1ccc(C(=O)OCCN(CC)CC)cc1
inactive: Potency [1] | Potency [2] | Potency [3] | Potency [4] | Potency [5] | Potency [6] | Potency [7] | Potency [8] | outcome [9] | Potency [10] | Potency [11] | outcome [12] | outcome [13] | Potency [14] | Potency [15] | Potency [17] | Potency [18] | Potency [19]

CC(C)(C)NCCNC(C)(C)C
inactive: Potency [1] | Potency [2] | Potency [3] | Potency [4] | Potency [5] | Potency [6] | Potency [7] | Potency [8] | outcome [9] | Potency [10] | Potency [11] | outcome [12] | outcome [13] | Potency [14] | Potency [15] | activity change, positive = activation [16] 3.81% | Potency [17] | Potency [19]

CC(C)(CC(=O)O)C(=O)O
inactive: Potency [1] | Potency [2] | Potency [3] | Potency [4] | Potency [5] | Potency [6] | Potency [7] | Potency [8] | outcome [9] | Potency [10] | Potency [11] | outcome [12] | outcome [13] | Potency [14] | Potency [15] | activity change, positive = activation [16] 3.63% | Potency [17] | Potency [18] | Potency [19]

C=CCCCCCCCCC=O
inactive: Potency [1] | Potency [2] | Potency [3] | Potency [4] | Potency [5] | Potency [6] | Potency [7] | Potency [8] | outcome [9] | Potency [10] | Potency [11] | outcome [12] | outcome [13] | Potency [14] | Potency [15] | Potency [17] | Potency [18] | Potency [19]
